Shown are actives, neighbours in structure and some others; about 4.9% of the full set was active somewhere.
PP1 inh: blocks human PP1-alpha phosphatase, a PP5 counter-screen | 320,000 compounds, 0.9% hits | inhibition, % at 6.7 µM | P62136 | purified PP1alpha, OMFP fluorescence;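 active = inhibition above the mean inhibition of all tested compounds plus 3 SD, computed separately for each screening campaign, cut at about 15% in these data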
Target sequence (P62136 whole entry, looked up): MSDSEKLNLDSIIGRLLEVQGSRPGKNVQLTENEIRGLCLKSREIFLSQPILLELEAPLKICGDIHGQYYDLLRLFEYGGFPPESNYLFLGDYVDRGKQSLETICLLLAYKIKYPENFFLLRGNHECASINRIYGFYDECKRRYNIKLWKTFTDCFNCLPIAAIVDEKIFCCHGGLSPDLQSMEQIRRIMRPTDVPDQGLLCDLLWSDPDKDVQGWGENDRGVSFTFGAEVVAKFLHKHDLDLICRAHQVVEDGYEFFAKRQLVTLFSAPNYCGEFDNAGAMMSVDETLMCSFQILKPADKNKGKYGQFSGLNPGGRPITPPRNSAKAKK
Beta apoptosis: blocks beta cell apoptosis. INS-1E cytokine-induced death, ATP luminescence, 48 h; percent of positive-control rescue, neutral wells zero. protection from apoptosis, % (no concentration beside the values). 300,000 compounds, 0.8% hits. AID 435005;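 active = Every replicate reaches about 75%, or at least half do and their mean reaches it too, limit read from the data; inconclusive = At least half of replicates reach the limit but their mean does not; inactive = Under half of replicates reach the limit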;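 note: 0% = cytokine-treated negative control wells and 100% = positive control rescue; higher means more ATP so stronger rescue from cytokine killing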
Calb FLC: C. albicans growth modulation with fluconazole | C. albicans CaCi-2 (fluconazole-resistant clinical isolate) + fluconazole, Alamar Blue growth, 48 h | 300,000 compounds, 0.57% hits | growth inhibition, % (test concentration not listed);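 active = growth inhibition above about 58% in most replicates, limit read from the data, passing the limit was not always enough; inconclusive = exactly half the replicates above a set limit; inactive = most replicates below a set limit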;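 note: all wells also contain fluconazole at 8 µg/ml as a sub-toxic cotreatment; 0% = median of DMSO wells and 100% = median of geldanamycin control wells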
PP5 inh: PP5 (human) phosphatase inhibition; inhibition, % at 6.7 µM; 320,000 compounds, 0.18% hits; purified PP5c, OMFP substrate fluorescence; P53041; AID 1987;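 active = inhibition above the campaign's mean inhibition across all tested compounds plus 3 SD, cut at about 9.5% in these data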;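 note: 0% = DMSO only and 100% = 100 µM cantharidin control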
Mdm2-MdmX inh: disrupts the human Mdm2-MdmX interaction; SaOS-2 split-luciferase Mdm2/MdmX complementation, luminescence; inhibition, % at 8 µM; 330,000 compounds, 3% hits; O15151+Q00987; AID 485346;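 active = inhibition of at least 50% at 8 µM in the primary screen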
CSC inhib: blocks cancer stem cells. 300,000 compounds, 1.1% hits. cancer stem cell-like cells viability, luminescence. inhibition, % at 7.5 µM. AID 2717; in the data active = inhibition above about 75%; inconclusive = no clear call, values can overlap the other calls; tested in HMLE shEcad cells
Mdm2 MdmX conf: confirmation of human Mdm2/MdmX interaction inhibitors; inhibition, % at 8 µM; 10,000 compounds, 55% hits; AID 489028; shares compounds with Mdm2-MdmX inh; Mdm2-MdmX binding, luminescent assay; in the data active = inhibition above about 40%
Full FLuc ctr: inhibits full-length luciferase, flagging false Mdm2/MdmX hits | inhibition, % at 8 µM | SaOS-2 full-length luciferase counterscreen, luminescence | 6,200 compounds, 77% hits | shares compounds with Mdm2-MdmX inh;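 active = mean inhibition at 8 µM reaching about 37%, which flags the compound as non-specific, limit read from the data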;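 note: p53-null SaOS-2 cells with luciferase driven by a doxycycline-inducible promoter; compound on cells about two nights before reading with doxycycline added after day one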
The depositor's hits bear a star; ? = inconclusive; / = no result given.

SMILES | PP1 inh | Beta apoptosis | Calb FLC | PP5 inh | Mdm2-MdmX inh | CSC inhib | Mdm2 MdmX conf | Full FLuc ctr
Cc1ccc(-n2nnnc2SCC(=O)Nc2nc(-c3ccc(F)cc3)cs2)cc1C | 12 | 1 | -1 | 1 | 65* | 12 | 39 | 47*
O=C(O)c1cccc(NC(=S)NC(NC(=O)c2ccco2)C(Cl)(Cl)Cl)c1 (stereo not drawn) | 1 | -5 | -2 | -1 | 20 | -10 | / | /
CC(=O)N1CCC2(CC1)NC(=O)N(c1ccccc1)N2 | -1 | -3 | 7 | -1 | -1 | 5 | / | /
Clc1ccccc1/C=N/Nc1cc(N2CCOCC2)ncn1 | / | -4 | -2 | / | -2 | -3 | / | /
CSc1nnc(NC(=O)c2nc(S(=O)(=O)Cc3cccc(C)c3)ncc2Cl)s1 | -2 | -29 | 6 | 0 | 100* | 110* | 92* | 50*
CCOC(=O)NC(Nc1ccc(OC)cc1)(C(F)(F)F)C(F)(F)F | -2 | 3 | -4 | 3 | 7 | -16 | / | /
COc1ccc(NC(=O)CSc2nnc(-c3cccc(O)c3)o2)cc1 | 2 | -3 | -4 | 0 | -24 | / | / | /
CN(C(=O)COC(=O)CN1C(=O)C2CC=CCC2C1=O)c1ccccc1 (stereo not drawn) | 4 | 0 | -4 | -1 | 13 | -6 | / | /
Oc1c(C(c2cccs2)N2CCN(c3ccccc3)CC2)ccc2cccnc12 (stereo not drawn) | 19* | 109* | / | 3 | 51* | 88* | 82* | 23
CCN(CC)C1CCN(C(=O)c2ccc(OC3CCN(CCc4ccccc4)CC3)cc2)C1 (stereo not drawn) | -2 | 1 | -7 | 1 | 56* | 3 | 44* | 74*
COc1cccc(-c2ccc(C#N)c(OC(=O)c3c(Cl)cccc3Cl)n2)c1 | -3 | -3 | 1 | 5 | 83* | 77* | 36 | /
COc1ccc(-c2nc(-c3ccccc3)c(-c3cc([N+](=O)[O-])ccc3C)[nH]2)cc1O | 5 | -5 | 25 | 4 | 28 | -19 | / | /
COc1ccc(C2=NN(C(=O)COC(=O)c3ccc(S(C)(=O)=O)c([N+](=O)[O-])c3)C(c3ccco3)C2)cc1 (stereo not drawn) | / | -11 | / | / | 98* | 96* | 91* | 52*
O=S(=O)(c1ccc(Cl)cc1)N1CCN(c2ncccn2)CC1 | -2 | -3 | -2 | -1 | 8 | -16 | / | /
N#Cc1nccnc1S(=O)(=O)c1cccs1 | -4 | 20 | -9 | 1 | 74* | 14 | 47* | 0
CCCN1C(=O)/C(=C/c2ccccc2OCc2ccc(C(=O)O)cc2)NC1=S | -4 | 0 | 3 | 0 | 9 | -13 | / | /
CSc1ccccc1OCc1cc(C(=O)NCCC2=CCCCC2)no1 | 0 | -7 | -2 | 3 | 52* | 2 | 8 | /
O=C(COc1ccc2c(-c3ccccc3)cc(=O)oc2c1)NCc1ccccn1 | -1 | 0 | 1 | 3 | 25 | -5 | / | /
O=C(O)/C=C/C(=O)N1CCN(c2cccc(Cl)c2)CC1 | -3 | 3 | 36 | -1 | -3 | -12 | / | /
COc1cc2nc(Nc3ccc(C)c(Cl)c3)nc(N)c2cc1OC | 9 | 14 | -6 | 6 | 93* | 106* | 66* | 88*
CCOc1ncccc1C(=O)N1CCN(c2cc(Cl)ccc2C)CC1 | -3 | 6 | 24 | 0 | 61* | 57 | 59* | 81*
Cc1oc2c(c1C(=O)NCc1cccnc1)C(=O)c1ccccc1C2=O | 1 | / | -13 | -1 | 99* | 101* | 98* | 4
O=C(N/N=C/c1ccc(O)cc1)c1[nH]c2ccc(Br)cc2c1-c1ccccc1 | 3 | 10 | 14 | 4 | 67* | 51 | 56* | 92*
CCN(CC(=O)NCc1cccs1)C(=O)Cc1ccc(Cl)c(Cl)c1 | / | -5 | / | / | 7 | / | / | /
CC(=O)c1c2c3c(c(Br)ccc3n(C)c1=O)C(=O)c1ccccc1-2 | 5 | 3 | -16 | 3 | 17 | -5 | / | /
SMILES | PP1 inh | Beta apoptosis | Calb FLC | PP5 inh | Mdm2-MdmX inh | CSC inhib | Mdm2 MdmX conf | Full FLuc ctr
COC(=O)Cc1ccc(NC(=O)c2ccc(C(C)(C)C)cc2)cc1 | -4 | / | -16 | 0 | 66* | 32 | 55* | 29
CC1Cc2ccccc2N1C(=O)c1ccc(F)c(S(=O)(=O)N2CCOCC2)c1 (stereo not drawn) | / | 0 | / | / | 12 | -4 | / | /
CCOc1ccccc1NC(=O)[C@@H](NC(=O)c1ccccc1F)C(C)C | -3 | -6 | -5 | 1 | 5 | 0 | / | /
COc1ccc2nc(N=Nc3ccc(O)c4ccccc34)sc2c1 | -2 | ? | -5 | 0 | 66* | 92* | 78* | 35
COc1cc2c(c(OC)c1OC)-c1c(cc(OC)c(OC)c1OC)C[C@](C)(O)[C@@H](C)C2 | 0 | 3 | -6 | -1 | 3 | -3 | / | /
Cc1cc(C(=O)CSc2nc3ccccc3c(=O)n2C)c(C)n1Cc1ccc2c(c1)OCO2 | 0 | 99* | -10 | -2 | 63* | 21 | 32 | /
COc1ccc(CN(C(=O)c2ccco2)c2ccc(C)c(C)c2)cc1 | -7 | -4 | 1 | 2 | 58* | 9 | 57* | 60*
O=C(Nc1ccccc1)c1ccc(CN2CCc3ccccc3C2)cc1 | 1 | -1 | 15 | 0 | 16 | 18 | / | /
CC1Cc2ccccc2N1S(=O)(=O)c1cccc(C(=O)N2CCN(c3ncccn3)CC2)c1 (stereo not drawn) | 4 | 1 | 19 | 4 | 90* | 51 | 89* | 55*
Cc1ccc(Nc2nc(NCCO)c3ccccc3n2)cc1C | 1 | / | -2 | 0 | 55* | / | 25 | /
COc1cc(C2C3=C(CC(C)(C)CC3=O)N(C)C3=C2C(=O)CC(C)(C)C3)cc(Br)c1O | 0 | / | 6 | 0 | 3 | -18 | / | /
Cc1ccccc1-c1nc2cc(Cl)ccc2o1 | 0 | 1 | 18 | 2 | -8 | -11 | / | /
CCN1C(=O)c2cccc3c(NS(=O)(=O)c4ccc(NC(C)=O)cc4)ccc1c23 | -5 | -3 | 31 | 1 | 44 | -14 | / | /
COc1cc(C(=O)NC(=S)Nc2ccc(NC(=O)c3ccco3)cc2)cc(OC)c1OC | -3 | 15 | 11 | 2 | 54* | 1 | 23 | /
CC(C)Cc1nn2c(=O)cc(CSCC(=O)Nc3ccccc3F)nc2s1 | -4 | -1 | 0 | 1 | 20 | -3 | / | /
